# CYP2C19 act: increases human CYP2C19 enzyme activity; P33261; recombinant CYP2C19, luciferin-H EGE luminescence; hits give high values; 0 = fully inhibited enzyme, 1 = untreated enzyme; activation factor at 5 µM; 96,000 tested, under 10 active; AID 1025;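 active means activation factor of at least 2 at 5 µM in the primary screen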
# CYP2C9 act: increases human cytochrome P450 2C9 activity; recombinant CYP2C9, luciferin-H conversion, luminescence; hits give high values; factor 1 = untreated enzyme, 0 = blocked; actives 1.4% (n = 96,000); activation factor at 5 µM; P11712;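 active means activation factor of 2 or more for CYP2C9 at a 5 µM dose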
# PTK2B oligo ant: Pyk2 (human) oligomerization antagonism | actives 0.83% (n = 99,000) | Q293 cells, Pyk2 FERM NanoBiT luminescence; hits give low values | z-score (the deposit names both 25 µM and 10 µM) | AID 1347419;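 active means Z-score of -3 or lower, scaled per plate to the spread of control and sample wells; inactive means z-score above -3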;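 further: negative z-score means lost luminescence so less FERM oligomerization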
# Cav32 inh: human Cav3.2 channel inhibition, primary screen | O95180 | Cav3.2-expressing cells, Fluo-4 calcium fluorescence FDSS; hits give low values | B-score at 10 µM | actives 4% (n = 100,000) | AID 449739;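 active means single-dose well whose peak fluorescence ratio is a statistical outlier from its plate by either plate-standardised score or position-corrected B-score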
# CYP2C19 inhib: inhibitors of human CYP2C19; actives 21% (n = 96,000); inhibition, % at 5 µM; CYP2C19 Supersomes, luciferin-H EGE luminescence, 30 min; P33261;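 active means CYP2C19 inhibition above a set limit at 5 µM in the primary screen, cut at about 50% in these data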
# CYP2C9 inh: inhibitors of human CYP2C9. inhibition, % at 5 µM. P11712. AID 777. actives 20% (n = 96,000). CYP2C9 Supersomes, luciferin-H conversion, luminescence;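 active means blocking of liver enzyme CYP2C9 beyond about 50% at 5 µM, limit read from the data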
# Numbers stand for hits; - = inactive; . = not tested or not shown. Only some compounds are listed: those with a hit (about 27% of all), similar ones and a draw of the others.
SMILES,CYP2C19 act,CYP2C9 act,PTK2B oligo ant,Cav32 inh,CYP2C19 inhib,CYP2C9 inh
Cc1cc2cc(CN(Cc3ccc4c(c3)OCO4)C(=O)c3ccco3)c(=O)[nH]c2cc1C,-,-,-,-6.3,-,-
CC#CCCCC(=O)Nc1ccc(C(=O)O)cc1,-,-,-,-,-,-
COc1ccc(OC)c(-c2cc(C(=O)N3CCN(c4ccccc4)CC3)no2)c1,-,-,.,-,76.4,-
O=c1oc2ccccc2n1CCc1ccccc1,-,-,-,-,86.1,-
CC1(C)CC(=O)C2=C(C1)Nc1[nH]n(-c3ccccc3)c(=O)c1C2c1ccc2c(c1)OCO2 (stereo unspecified),-,-,-,-,55,-
COc1ccc(CN2C(=O)c3cccnc3C2Nc2ccc(C)cc2)cc1 (stereo unspecified),-,-,-,-,63,63
O=C(COC(=O)c1c[nH]c(=O)[nH]c1=O)NCc1ccccc1,-,-,-,-,-,-
O=C(COC(=O)c1cncc(Br)c1)NCCC1=CCCCC1,-,-,-,-,88,72
Cc1cccc(NS(=O)(=O)c2ccccc2)n1,-,-,-,-,-,-
CCn1c2ccccc2c2cc(NC(=O)COc3ccc(OC)cc3)ccc21,-,-,-,-,65,-
CCC(=O)n1nc(-c2ccco2)nc1SCc1ccccc1,-,-,-,-,78.4,63.8
O=S(=O)(c1ccc2c(c1)OCO2)N1CCN(c2nnnn2-c2ccccc2)CC1,-,-,-,-,-,-
c1ccc(-c2ccccc2-n2cnnn2)cc1,-,-,-,-,-,-
CCNc1nc(ON=C(C)C)nc(N(C)C)n1,.,.,-,.,.,.
CCOc1ccc2ccccc2c1/C=N/n1cncn1,-,-,-,-,-,58.5
Cc1ccccc1OCC(=O)NCC1CCCO1 (stereo unspecified),-,-,-,-,-,-
CC12CC(NC(=O)N1c1cccc(C(=O)N3CCN(c4ccccn4)CC3)c1)c1ccccc1O2 (stereo unspecified),-,-,-,-,-,63.3
Cc1cc(C)nc(SCc2nnc(SCC(=O)Nc3cc(C(F)(F)F)ccc3Cl)o2)n1,-,2,-,-,79.9,-
Cc1cc(C(=O)CSc2nnnn2C)c(C)n1CCc1ccc(Cl)cc1,-,-,-,-,-,-
Cc1ccc2[nH]c(=O)c3cc(C(=O)N4CCN(C(=O)c5ccco5)CC4)sc3c2c1,-,-,.,.,-,-
COc1c(F)cc2[nH]c3c(c2c1F)CCNC3=O,.,.,.,-,.,.
CCOC(=O)C1=C(CSc2n[nH]c(N)n2)NC(=O)NC1C (stereo unspecified),-,-,-,-,-,-
Cc1ccc(-n2ncc3c2ncn2c(-c4ccncc4)nnc32)cc1,-,-,.,.,-,-
C/C(=N\NC(=O)c1ccccc1O)c1c(O)cc(C)oc1=O,-,-,-,-,-,62
O=C(CSc1nnnn1-c1ccccc1)N1CCc2ccccc2C1,-,-,-,-,65,-
SMILES,CYP2C19 act,CYP2C9 act,PTK2B oligo ant,Cav32 inh,CYP2C19 inhib,CYP2C9 inh
CC(=O)Nc1ccc(NC(=O)C(C)O/N=C/c2cccc([N+](=O)[O-])c2)cc1 (stereo unspecified),-,-,-,-,-,60
Cc1cc(C)cc(OCc2nnc(SCC(=O)N3CCN(c4ccccc4)CC3)o2)c1,-,-,-,.,-,-
Cc1ccc(S(=O)(=O)Nc2ccc(-c3nnc(SCC#N)n3C)cc2)cc1,-,-,-,-,-,-
O=C(Cc1cccs1)N1CCCC(c2nc3c(nnn3Cc3ccccc3Cl)c(=O)[nH]2)C1 (stereo unspecified),-,-,-,-,66,91
Nc1nc(CN2CCN(Cc3ccccc3)CC2)nc(Nc2ccccc2)n1,-,-,-,-,-,-
C=CCn1c(SCC(=O)NCc2ccccc2)nnc1C1CCCCC1,-,-,-,-,-,-
N#CCSc1nnc(-c2ccccc2O)n1CCc1ccccc1,-,-,-,-,-,-
CS(=O)(=O)N(CC(=O)NCCC1=CCCCC1)C1CCCCC1,-,-,-,-,71,69
CCC1CCCCN1C(=O)COC(=O)c1ccc(S(=O)(=O)N2CCOCC2)cc1 (stereo unspecified),-,-,-,-,-,-
COc1ccc(-c2cc(C(=O)NCCN3CCOCC3)c3ccccc3n2)cc1,-,-,-,-,-,52
CN1CCc2nc(NC(=O)c3cccc(OC(F)F)c3)sc2C1,-,-,-,-,-,-
Cc1sc(NC(=O)CSc2nnc(C)c(=O)[nH]2)c(C#N)c1C,-,-,-,-,-,97
CC(=O)N1CCN(c2ccccc2NC(=O)COc2ccc(Cl)cc2Cl)CC1,-,-,-,-4.7,78,-
O=C(NCCN1CCOCC1)C1CCC(=O)N1C1CCCCC1 (stereo unspecified),-,-,-,-,-,-
COc1ccc(/C(N)=N/OC(=O)CSc2ccc(C)cc2)cc1,-,-,-,-,-,-
CN1CCN(C(=O)C2=C[C@@H](c3ccc(C(F)(F)F)cc3)C[C@@H](OCCCCO)O2)CC1,.,.,.,-,.,.
Cc1ccc(N=C(NO)c2nonc2N)cc1,-,-,-,-,-,-
CCOc1ccc(Nc2ncnc3c2cnn3-c2ccccc2)cc1,-,-,.,.,-,-
COc1ccc(OC)c(NC(=O)c2c(NC(=O)CNCc3ccco3)sc3c2CCC3)c1,-,-,-,-,-,65
COc1ccccc1NC(=O)N1CCCC1C(=O)NC12CC3CC(CC(C3)C1)C2 (stereo unspecified),-,-,-,-,-,-
O=C(CNC(=O)c1ccco1)OCc1c(F)cccc1Cl,-,-,-,-,-,-
C/C(=N\NC(=O)c1ccccc1O)C1C(=O)c2ccccc2C1=O,-,-,-,-7.2,-,90
Cc1cc(C)cc(NC(=O)OCCN2CCN(Cc3ccccc3)CCC2=O)c1,.,.,.,-,.,.
N#Cc1nc(-c2cccs2)oc1N1CCOCC1,-,-,-,-,-,-
O=C(NCc1cccnc1)C1CCN(S(=O)(=O)c2cccnc2)CC1,-,-,-,-,-,-
SMILES,CYP2C19 act,CYP2C9 act,PTK2B oligo ant,Cav32 inh,CYP2C19 inhib,CYP2C9 inh
Cc1ccc(S(=O)(=O)Nc2ccc(Br)cc2/C=N/n2cnnc2)cc1,-,-,-,-,53.6,61.9
CC1CCCN(c2nc3ccccc3nc2C(C#N)C(=O)OC2CCCCC2)C1 (stereo unspecified),-,-,.,-,-,-
CCOc1cc(CNCc2cccs2)cc(Br)c1OCC,-,-,-,-,73,-
Cc1ccc(NC(=O)C2CCCN2S(=O)(=O)c2cccc3cccnc23)cc1F (stereo unspecified),-,-,.,-,-,94
Clc1ccc(-c2noc(CCCc3ccccc3)n2)cc1,-,-,-,-,-,-
CCOC(=O)CCC(=O)N1CCNC(=O)C1,-,-,.,-,-,-
Cc1ccc(CNC(=O)C2CCN(S(=O)(=O)N3CCOCC3)CC2)cc1,-,-,-,-,-,-
COC(=O)C1=C(C)N(CC2CCCO2)C(=O)/C1=C\c1ccc(O)cc1 (stereo unspecified),-,-,-,-,50,63
CCCc1cc(C(=O)Cc2ccc(F)cc2)c(O)cc1O,-,-,-,-,98,100
CC(C)NC(=O)c1cc2c(-c3ccc(Cl)cc3)nn(C)c2s1,-,-,.,-,-,-

# Compound activity (PubChem BioAssay)
